# Test results: PubChem BioAssay (NCATS)
# Records with an inconclusive call do not appear. Unmarked numbers belong to inactive results. Active and inactive are the calls of the source. The call rests on the fitted dose curve; in most records, active means well fitted inhibition curve with a large enough effect; inconclusive means small, poorly fitted or top-dose-only effect; inactive means no such curve, though single readings can be large or run the other way.
# Assay: NS1 protein of Zika virus - qHTS assay to identify small molecule inhibitors in human HEK 293 cells (AID 1347053);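 further: plate controls were infected untreated cells for no effect and uninfected cells for full effect; nearly all actives have a fitted effect of over 55% in size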
# Details: HEK293 ZIKV MR766 infection, NS1 TR-FRET, 24 h; series mostly up to 46.1 µM; activity change, negative = inhibition: at the top concentration
# Description: National Center for Advancing Translational Sciences [NCATS]
# Johns Hopkins University School of Medicine
# The non-structural 1 (NS1) protein of zika virus is known to associate with the viral replication complex. This cell-based TR-FRET ZIKV NS-1 assay measures the increased NS-1 protein in human HEK 293 cells after a 24-hour Zika virus infection by a TR-FRET assay readout. A decrease in the Time-resolved fluorescence energy transfer (TR-FRET) signal in this assay by small molecule treatment indicates an inhibitory effect of the small molecule on the expression of Zika virus NS1 correlating with Zika virus replication.
# HEK 293 cells were cultured in EMEM (ATCC, Cat. # 30-2003) medium with 10% fetal bovine serum (GE healthcare Life Sciences, Cat. # SH30071.03), and 1% Pen/Strep (Gibco, Cat. # 15140-122). Cells were seeded in the assay plate and incubated at 37 C with 5% CO2 for 20 hours. Compounds were added to cells and incubated for one hour before addition of ZIKV MR766 strain solution to cells (MOI = 0.5). After an incubation at 37 C for 24 hours, the reagent mixture of TR-FRET ZIKV NS1 assay using two anti-ZIKV NS1 antibodies was added to assay plates. The TR-FRET signals in assay plates were measured using an Envision plate reader (PerkinElmer). Data were normalized by using the cell-containing wells without ZIKV as a negative control (0% NS-1) and wells containing ZIKV infected cells as a positive control (100% NS-1 level).
SMILES,Potency,"activity change, negative = inhibition"
CC(CN1c2ccccc2Sc2ccccc21)N(C)C (stereo not given),inactive,
CCC(=O)Nc1ccc(O)cc1,,3.92%
[Cl][In]([Cl])[Cl],,-16.4% [at 92.8 µM]
[O-][n+]1cccc(CO)c1,,-1.53%
COc1cc(C(=O)N2CCOCC2)cc(OC)c1OC,,-17.1%
COc1ccc2[nH]c(S(=O)Cc3ncc(C)c(OC)c3C)nc2n1 (stereo not given),,-6.97%
Cc1cc(O)cc2c1O[C@](C)(CCC[C@H](C)CCC[C@H](C)CCCC(C)C)CC2,,-4.65%
CC(=O)NC(Cc1ccccc1)C(=O)O (stereo not given),,1.31%
CCCOC(=O)c1ccccc1,,-8.36%
O=C(O)c1ccccn1,,-8.2%
O=C1NS(=O)(=O)c2ccccc21,,-4.49%
CCCCCCCCCCCCCCCC(=O)NCCO,,-0.598%
NC(=O)N/N=C/c1ccc([N+](=O)[O-])o1,inactive,
Nc1cc(=O)[nH]c(N)n1,inactive,
Cc1ccc(C(C)C)cc2c(C)ccc1-2,,3.27%
O=C1NC(=O)[C@@]2(CCOc3ccc(F)cc32)N1,inactive,
O=c1[nH]c(=O)c2[nH]c(=O)[nH]c2[nH]1,,-8.7% [at 9.2 µM]
CCOC(=O)[C@H](CCc1ccccc1)N[C@@H](C)C(=O)N1C(=O)N(C)C[C@H]1C(=O)O,,0.263%
CCCCN(CCCC)CC(O)c1cc(Cl)cc2c1-c1ccc(Cl)cc1/C2=C/c1ccc(Cl)cc1 (stereo not given),inactive,
CN(C)CCC=C1c2ccccc2CCc2ccccc21,inactive,

SMILES,Potency,"activity change, negative = inhibition"
O=C(Oc1ccccc1C(=O)O)c1ccccc1O,,-1.26%
CNC(=O)Oc1ccc2c(c1)[C@]1(C)CCN(C)[C@@H]1N2C,inactive,
CN1CCC[C@@H]1Cc1c[nH]c2ccc(CCS(=O)(=O)c3ccccc3)cc12,inactive,
N[C@@H](CSCCCO)C(=O)O,,-5.23% [at 20.1 µM]
CCOC(CN1CCN(CC(C)C(=O)c2ccccc2)CC1)c1ccccc1 (stereo not given),,8.51% [at 20.1 µM]
C[C@H](N)[C@H](O)c1cccc(O)c1,,-9.4%
CC[C@@]1(c2ccccc2)NC(=O)N(C)C1=O,,-19.2%
CCN(CC)CCCC(C)Nc1c2ccc(Cl)cc2nc2ccc(OC)cc12 (stereo not given),,-9.57%
NCCNCCNCCNCCN,,-10.7% [at 9.2 µM]
CN(C)CCOC(C)(c1ccccc1)c1ccccn1 (stereo not given),inactive,
O=c1[nH]cnc2c1ncn2[C@@H]1O[C@H](CO)[C@@H](O)[C@H]1O,,5.42%
CC(=O)Oc1ccc(C2(c3ccc(OC(C)=O)cc3)C(=O)Nc3ccccc32)cc1,,-17.3%
CCCCN1CCCC[C@H]1C(=O)Nc1c(C)cccc1C,,8.16%
CCCCCCCCCCCCCCCCCCOCC(O)CO (stereo not given),,9.25%
CC(C)(C)c1onc(OCP(=O)(O)O)c1CC(N)C(=O)O (stereo not given),,-7.79%
O=S(=O)(O)c1cc(I)c(O)c2ncccc12,,0.415%
COc1ccc(S(=O)(=O)Nc2nnc(CC(C)C)s2)cc1,,-1.97%
CC(=O)Oc1c(C)c(C)c2c(c1C)CC[C@@](C)(CCC[C@H](C)CCC[C@H](C)CCCC(C)C)O2,,-5.88%
COC(=O)[C@H]1[C@H]2C[C@@H]3c4[nH]c5cc(OC)ccc5c4CCN3C[C@H]2C[C@@H](OC(=O)COc2ccc(OC)cc2)[C@@H]1OC,,-2.02%
CC1(C)OC(=O)NC1=O,,0.669%
